Measurements: PubChem BioAssay (NCATS)
Records with an inconclusive call do not appear. The source made the active and inactive calls. Unless noted, the call rests on the fitted dose curve; in most records, active means well fitted curve in the direction sought with a large enough effect; inconclusive means small, poorly fitted or top-dose-only effect, or another doubt; inactive means no such curve, though single readings can be large; an effect the other way counts as inactive or inconclusive.

Assays:
[1] = target: Lysosomal acid glucosylceramidase (Homo sapiens) (UniProt P04062); test: Glucocerebrosidase-p2 (AID 348; in the data active means potency below about 10 µM; further: potency means the concentration at half of the fitted maximal effect); conditions: purified GBA, blue fluorogenic substrate, 40 min
Chain of Lysosomal acid glucosylceramidase (Homo sapiens) (P04062 whole entry, looked up): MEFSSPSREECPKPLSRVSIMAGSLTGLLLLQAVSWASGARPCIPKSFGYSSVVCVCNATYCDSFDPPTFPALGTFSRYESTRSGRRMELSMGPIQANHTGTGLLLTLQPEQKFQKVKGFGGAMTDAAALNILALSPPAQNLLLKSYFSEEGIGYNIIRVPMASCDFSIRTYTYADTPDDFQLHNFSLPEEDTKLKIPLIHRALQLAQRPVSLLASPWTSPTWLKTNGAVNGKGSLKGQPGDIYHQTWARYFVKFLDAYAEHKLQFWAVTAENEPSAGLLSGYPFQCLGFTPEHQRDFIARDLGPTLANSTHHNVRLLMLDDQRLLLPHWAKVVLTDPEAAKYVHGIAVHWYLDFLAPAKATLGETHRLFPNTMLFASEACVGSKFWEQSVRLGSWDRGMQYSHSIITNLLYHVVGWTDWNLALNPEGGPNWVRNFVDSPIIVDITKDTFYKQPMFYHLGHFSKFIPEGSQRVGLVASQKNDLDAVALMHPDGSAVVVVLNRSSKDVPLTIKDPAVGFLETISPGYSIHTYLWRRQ
Procedure, shortened: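 Normal human glucocerebrosidase (0.2 nM) with blue fluorogenic substrate (80 uM final) in citrate/phosphate pH 5.9 with 10mM sodium taurocholate, 0.01% tween-20; 40 min RT, NaOH/glycine stop; fluorescence Ex 365/Em 440; AC50 from a titration from 0.6 nM upwards.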

[2] = AP1 Signaling Pathway (AID 357; active means well fitted curve in either direction with a large enough effect, not every such curve was filed as active;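 further: ME-180 reporter cells stimulated with EGF at its EC50 level; on the % scale 0 is the no-effect control and ±100 the full control effect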); conditions: ME-180 AP-1-bla reporter, EGF-induced, beta-lactamase ratio, 5 h; at 7.69 µM (top of the series) unless noted
Procedure, shortened: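 Read-out was the 460nm/530nm emission ratio (excitation 405nm) after CCF4 loading for 2.5 hours at room temperature. Cells carried an AP-1-driven beta-lactamase reporter, were stimulated with EC50 EGF plus compound for 5 hours, and AC50 values came from titrations.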

[3] = target: Cytochrome P450 1A2 (Homo sapiens) (UniProt P05177); test: p450-cyp1a2 (AID 410; calls by dose curve; further: potency means the concentration at half of the fitted maximal effect;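 on activity change, negative = inhibition: -100% = full effect of reference inhibitor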); conditions: recombinant CYP1A2, luciferin-ME demethylation, luminescence; series mostly up to 57 µM
Chain of Cytochrome P450 1A2 (Homo sapiens) (P05177 whole entry, looked up): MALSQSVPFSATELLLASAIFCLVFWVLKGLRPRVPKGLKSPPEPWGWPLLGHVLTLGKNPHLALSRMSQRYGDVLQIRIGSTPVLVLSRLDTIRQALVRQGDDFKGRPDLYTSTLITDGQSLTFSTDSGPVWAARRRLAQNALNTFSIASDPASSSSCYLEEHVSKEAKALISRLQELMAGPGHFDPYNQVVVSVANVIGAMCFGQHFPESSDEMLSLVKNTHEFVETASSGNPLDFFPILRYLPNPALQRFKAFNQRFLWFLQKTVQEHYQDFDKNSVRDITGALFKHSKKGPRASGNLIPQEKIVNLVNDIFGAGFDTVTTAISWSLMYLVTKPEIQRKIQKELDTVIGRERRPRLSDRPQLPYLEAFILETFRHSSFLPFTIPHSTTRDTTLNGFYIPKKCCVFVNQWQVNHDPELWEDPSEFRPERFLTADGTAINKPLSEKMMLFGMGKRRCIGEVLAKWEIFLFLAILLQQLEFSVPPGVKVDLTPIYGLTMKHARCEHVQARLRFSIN
Procedure, shortened: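 O-Demethylation of luciferin 6' methyl ether by human CYP1A2 is monitored as luciferase luminescence. Substrate sits at Km (100uM); enzyme is 20nM. Values are scaled to 57 uM furafylline as maximal inhibition.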

[4] = NFAT Signaling Pathway (AID 444; active means well fitted curve in either direction with a large enough effect, not every such curve was filed as active;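 further: carbachol stimulus at about its EC50 of 1 µM final; on the % scale 0 is the no-effect control and ±100 the full control effect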); conditions: Jurkat NFAT-bla M1, carbachol, beta-lactamase ratio, 5 h; at 7.69 µM (top of the series) unless noted
Procedure, shortened: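 Read-out: CCF4 FRET ratio (460 nm/530 nm) after 1 h RT dye loading, used for %activity and AC50 from titration series. Cells: Jurkat NFAT-β-lactamase/M1 line, treated with compound plus 1 uM carbachol for 5 h, 37 °C.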

[5] = Stat Signaling Pathway (AID 446; active means well fitted curve in either direction with a large enough effect, not every such curve was filed as active;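 further: ME-180 cervical cancer cells given 40 pM IL-6 alongside compound; SIE-controlled beta-lactamase reporter measured as 460/530 nm FRET emission ratio; on the % scale 0 is the no-effect control and ±100 the full control effect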); conditions: ME-180 (cervical carcinoma) SIE beta-lactamase reporter, IL-6 stimulated, 5 h; at 7.69 µM (top of the series) unless noted
Procedure, shortened: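 Overnight-plated ME-180 cells bearing a STAT Inducible Element beta-lactamase reporter; 5 h co-exposure to compound and 40 pM IL-6; values normalized to 300 pM IL-6 and 125 nM JAK inhibitor controls.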

[6] = target: Glucocorticoid receptor (Homo sapiens) (UniProt P04150); test: GR-GFP Redistribution (AID 450;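 active means compounds whose dose series gives a full or clear partial fitted curve of increased nuclear translocation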; further: potency means the concentration at half of the fitted maximal effect); conditions: U2OS GR-GFP nuclear translocation, laser cytometry, 2 h
Chain of Glucocorticoid receptor (Homo sapiens) (P04150 whole entry, looked up, the tested form may be a part): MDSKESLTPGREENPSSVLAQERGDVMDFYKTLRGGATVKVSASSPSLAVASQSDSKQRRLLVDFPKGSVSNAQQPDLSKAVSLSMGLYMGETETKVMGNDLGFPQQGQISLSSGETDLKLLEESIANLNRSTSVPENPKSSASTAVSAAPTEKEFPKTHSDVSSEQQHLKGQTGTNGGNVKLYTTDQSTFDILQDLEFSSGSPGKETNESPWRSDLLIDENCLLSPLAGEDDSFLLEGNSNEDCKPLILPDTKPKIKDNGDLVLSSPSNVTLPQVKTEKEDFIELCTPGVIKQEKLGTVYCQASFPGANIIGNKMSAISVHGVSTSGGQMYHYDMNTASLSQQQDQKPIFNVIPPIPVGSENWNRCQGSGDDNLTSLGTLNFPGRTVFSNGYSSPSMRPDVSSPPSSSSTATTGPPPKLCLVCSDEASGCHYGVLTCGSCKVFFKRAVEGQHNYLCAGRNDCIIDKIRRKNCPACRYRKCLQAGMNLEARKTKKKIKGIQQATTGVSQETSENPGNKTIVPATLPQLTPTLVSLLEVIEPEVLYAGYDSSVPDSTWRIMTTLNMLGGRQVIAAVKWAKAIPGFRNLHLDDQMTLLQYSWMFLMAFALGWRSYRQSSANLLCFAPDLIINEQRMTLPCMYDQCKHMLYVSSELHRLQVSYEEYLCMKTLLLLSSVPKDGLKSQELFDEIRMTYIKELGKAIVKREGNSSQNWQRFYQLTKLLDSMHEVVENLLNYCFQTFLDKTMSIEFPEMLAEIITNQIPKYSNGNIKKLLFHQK

[7] = target: Glucocorticoid receptor (Homo sapiens) (UniProt P04150); test: GR-EFC Redistribution (AID 451; calls by dose curve; further: potency means the concentration at half of the fitted maximal effect); conditions: CHO-K1 GR-EFC translocation, beta-gal luminescence, 2 h
Procedure, shortened: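 Translocation of GR-ED fusion to nuclear EA restores b-gal, read by luminescence after 1 h room-temperature detection. Engineered CHO-K1 biosensor cells, 1,000/well, exposed 2 h at 37 C to titrations up to 46 uM final.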

[8] = target: Mitogen-activated protein kinase 10 (Mus musculus) (UniProt Q61831); test: JNK3 AlphaScreen Assay (AID 530; active means well fitted curve in either direction with a large enough effect, not every such curve was filed as active;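 further: kinase came from lysate of stimulated human HepG2 cells; signal reports phosphorylation of biotinylated GST-cJun 1-79 at Ser73 with 10 µM ATP; on the % scale 0 is the no-effect control and ±100 the full control effect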); conditions: JNK3 lysate, c-Jun phosphorylation; series mostly up to 57.1 µM
Procedure, shortened: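 qHTS titrations with 15 min compound pre-incubation before adding ATP (10 uM final). Read-out: AlphaScreen of Ser73-phosphorylated biotin-GST-cJun using HepG2 lysate JNK3 activated by IL-1β and TNFα.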

[9] = target: Cytochrome P450 3A4 (Homo sapiens) (UniProt P08684); test: qHTS Assay for Activators of Cytochrome P450 3A4 (AID 885); conditions: recombinant CYP3A4, Luciferin-PPXE luminescence, 60 min; series mostly up to 57.1 µM; further: nearly all actives have a fitted effect of over 65% in size
Chain of Cytochrome P450 3A4 (Homo sapiens) (P08684 whole entry, looked up): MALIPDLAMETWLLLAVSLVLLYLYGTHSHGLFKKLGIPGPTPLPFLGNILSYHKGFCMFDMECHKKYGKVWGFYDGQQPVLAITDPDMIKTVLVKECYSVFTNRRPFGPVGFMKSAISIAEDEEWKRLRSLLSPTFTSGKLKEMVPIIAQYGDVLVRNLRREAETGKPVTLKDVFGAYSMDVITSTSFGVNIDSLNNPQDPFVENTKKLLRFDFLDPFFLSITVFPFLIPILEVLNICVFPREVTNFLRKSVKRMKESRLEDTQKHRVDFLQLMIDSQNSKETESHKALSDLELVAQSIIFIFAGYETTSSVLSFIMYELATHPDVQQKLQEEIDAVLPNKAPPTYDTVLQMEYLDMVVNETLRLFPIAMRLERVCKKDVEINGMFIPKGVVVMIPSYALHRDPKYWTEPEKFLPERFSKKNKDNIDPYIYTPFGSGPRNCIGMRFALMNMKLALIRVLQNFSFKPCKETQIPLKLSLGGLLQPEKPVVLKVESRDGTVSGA
Procedure, shortened: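 Using 20nM recombinant human CYP3A4 in potassium phosphate (200mM), substrate Luciferin-PPXE at 25uM, luminescent luciferin detection followed a 60-min RT NADPH reaction; data scaled to 57 uM ketoconazole.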

[10] = Confirmation and Secondary Assay for Modulators of Hemoglobin Beta Chain Splicing at IVS2 654 locus (AID 910); conditions: HeLa EGFP-654 splicing reporter, GFP fluorescence, 48 h; series mostly up to 38.3 µM;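 further: HeLa cells stably carrying EGFP split by mutant beta-globin IVS2-654 intron; per-well total GFP intensity by laser scanning cytometry after 2-day treatment; % of control where 0% means no effect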
Procedure, shortened: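 Readout: per-well total peak green fluorescence (488 nm ex, 500–520 nm em) from objects 5–250 µm, reflecting correct splicing of an EGFP-654 reporter. Compounds were applied for 2 days at 37 °C to overnight-plated HeLa EGFP-654 cells; controls were DMSO and 500 nM IVS2-654 PNA.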

[11] = Confirmation and Secondary Assay for Modulators of Hemoglobin Beta Chain Splicing at IVS2 705 locus (AID 930); conditions: HeLa EGFP-705 splicing reporter, GFP fluorescence, 48 h; series mostly up to 38.3 µM;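 further: HeLa cells stably expressing the EGFP-705 splicing reporter; GFP fluorescence per well restored by corrected splicing of the IVS2-705 intron in EGFP; % of control where 0% means no effect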
Procedure, shortened: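 Per-well GFP, captured at 1 x 8 µm resolution with 488 nm excitation, served as the read-out for HeLa EGFP-705 cells incubated 2 days with test compound versus DMSO.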

[12] = qHTS Assay for Lipid Storage Modulators (AID 1519; calls by dose curve); conditions: Drosophila S3 cells, BODIPY lipid droplet/cell ratio, laser cytometry, cells loaded with oleic acid; for activity change, negative = inhibition: at 57.5 µM (top of the series)
Procedure, shortened: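 Cells seeded at 5,000 per well were treated with compounds over a concentration series and loaded with oleic acid (400 uM, as added). Lipid droplet fluorescence (488 nm excitation, 500-530 nm channel) was read by laser-scanning cytometry and normalized to 20 uM Triacsin C.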

[13] = target: Ubiquitin carboxyl-terminal hydrolase 1 (Homo sapiens) (UniProt O94782); test: Inhibitors of USP1/UAF1: Pilot qHTS (AID 504865); conditions: purified USP1/UAF1, Ub-rhodamine cleavage fluorescence; series mostly up to 54.9 µM;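 further: rhodamine fluorescence freed from ubiquitin-rhodamine substrate followed over time; top concentration of the series differs between compounds; on the % scale 0 is the no-effect control and ±100 the full control effect; nearly all actives have a fitted effect of over 35% in size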
Chain of Ubiquitin carboxyl-terminal hydrolase 1 (Homo sapiens) (O94782 whole entry, looked up): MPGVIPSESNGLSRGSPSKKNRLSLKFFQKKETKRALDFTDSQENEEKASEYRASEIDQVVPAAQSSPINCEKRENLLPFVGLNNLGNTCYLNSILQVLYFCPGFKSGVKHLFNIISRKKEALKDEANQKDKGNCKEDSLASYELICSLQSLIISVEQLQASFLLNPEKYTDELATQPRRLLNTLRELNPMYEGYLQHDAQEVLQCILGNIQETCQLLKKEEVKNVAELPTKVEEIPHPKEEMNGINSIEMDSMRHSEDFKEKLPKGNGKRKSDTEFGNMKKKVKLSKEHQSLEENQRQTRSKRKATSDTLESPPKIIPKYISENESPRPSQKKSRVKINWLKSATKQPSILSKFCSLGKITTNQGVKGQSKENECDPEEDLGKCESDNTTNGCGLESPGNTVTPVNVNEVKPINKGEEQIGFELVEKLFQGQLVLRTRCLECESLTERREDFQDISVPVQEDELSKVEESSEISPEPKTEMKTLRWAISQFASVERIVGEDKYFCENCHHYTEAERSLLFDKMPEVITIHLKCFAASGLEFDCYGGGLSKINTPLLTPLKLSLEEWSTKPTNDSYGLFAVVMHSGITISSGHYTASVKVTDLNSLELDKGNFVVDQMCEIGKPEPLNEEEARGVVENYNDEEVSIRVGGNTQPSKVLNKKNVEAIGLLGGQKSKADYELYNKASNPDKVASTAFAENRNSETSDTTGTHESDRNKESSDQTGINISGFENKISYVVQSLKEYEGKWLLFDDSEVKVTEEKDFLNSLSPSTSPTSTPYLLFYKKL
Procedure, shortened: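 In 50mM HEPES pH 7.8 containing 0.5mM EDTA, 1mM TCEP, 0.1 mg/ml BSA and 0.01% Tween-20, 1nM USP1/UAF1 is exposed to compound for 15 min, then Ub-Rho (150nM final) is added and fluorescence is read over time.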

[14] = Primary qHTS for small molecule stabilizers of the endoplasmic reticulum resident proteome: Secreted ER Calcium Modulated Protein (SERCaMP) assay (AID 1508630); conditions: SH-SY5Y GLuc-SERCaMP (Gaussia luciferase released on ER calcium loss) secretion, thapsigargin, luminescence; series mostly up to 38.4 µM; further: on the % scale 0 is the no-effect control and ±100 the full control effect
Procedure, shortened: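 The SH-SY5Y reporter protocol was run at 3 concentrations up to 38.3 uM (primary) or 11 concentrations (follow-up): 16 h compound, 100 nM thapsigargin for 4 h, then extracellular luciferase luminescence.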

[15] = target: 3',5'-cyclic-AMP phosphodiesterase 4B (Homo sapiens) (UniProt Q07343); test: qHTS Assay for Inhibitors of PDE-IV (AID 607; active means well fitted activation curve with a large enough effect in the main read-out, with a control signal flat, not every such curve was filed as active; further: % of control where 0% means no effect); conditions: HEK293 ACTOne CNG channel cells, membrane potential fluorescence; series mostly up to 22.9 µM
Chain of 3',5'-cyclic-AMP phosphodiesterase 4B (Homo sapiens) (Q07343 whole entry, looked up): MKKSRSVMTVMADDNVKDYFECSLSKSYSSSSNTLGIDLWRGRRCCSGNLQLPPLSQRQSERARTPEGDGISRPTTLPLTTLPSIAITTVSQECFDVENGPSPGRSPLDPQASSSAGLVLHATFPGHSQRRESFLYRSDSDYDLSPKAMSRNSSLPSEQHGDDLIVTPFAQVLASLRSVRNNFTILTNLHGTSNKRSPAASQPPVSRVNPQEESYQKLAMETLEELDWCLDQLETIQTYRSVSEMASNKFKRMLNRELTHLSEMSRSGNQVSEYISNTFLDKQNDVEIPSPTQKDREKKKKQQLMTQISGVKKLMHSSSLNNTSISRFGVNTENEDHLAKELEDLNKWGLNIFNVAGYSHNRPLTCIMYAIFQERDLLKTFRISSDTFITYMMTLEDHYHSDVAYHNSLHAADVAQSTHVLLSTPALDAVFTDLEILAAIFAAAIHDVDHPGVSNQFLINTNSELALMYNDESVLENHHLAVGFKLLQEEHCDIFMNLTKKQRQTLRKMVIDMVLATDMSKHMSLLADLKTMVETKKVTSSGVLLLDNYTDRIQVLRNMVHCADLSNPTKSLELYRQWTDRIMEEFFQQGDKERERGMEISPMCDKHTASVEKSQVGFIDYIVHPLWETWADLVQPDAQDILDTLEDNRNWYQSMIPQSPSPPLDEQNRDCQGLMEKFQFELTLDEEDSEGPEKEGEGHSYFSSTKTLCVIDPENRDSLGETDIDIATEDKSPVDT
Procedure, shortened: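 Live HEK293 cells with a modified cyclic nucleotide-gated (CNG) channel report intracellular cAMP via membrane-potential dye fluorescence (ex 535/em 590 nm). Endogenous PDE-IV was targeted. Compounds were tested at up to 22.9 uM final; RO 20-1724 100 uM served as control.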

[16] = target: Cytochrome P450 3A4 (Homo sapiens) (UniProt P08684); test: qHTS Assay for Inhibitors and Substrates of Cytochrome P450 3A4 (AID 884); conditions: recombinant CYP3A4, Luciferin-PPXE luminescence; series mostly up to 57.1 µM; further: potency means the concentration at half of the fitted maximal effect; nearly all actives have a fitted effect of over 50% in size
Procedure, shortened: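 Luminescent readout of luciferin produced by CYP3A4 (20 nM) dealkylation of Luciferin-PPXE, 25 uM (its KM). NADPH-driven reaction ran 60 min at RT after 10 min compound preincubation; data scaled to 57 uM ketoconazole as 100% inhibition.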

[17] = target: Cytochrome P450 2C19 (Homo sapiens) (UniProt P33261); test: qHTS Assay for Inhibitors and Substrates of Cytochrome P450 2C19 (AID 899); conditions: recombinant CYP2C19, luciferin-H EGE luminescence; series mostly up to 57.1 µM; further: potency means the concentration at half of the fitted maximal effect; nearly all actives have a fitted effect of over 60% in size
Chain of Cytochrome P450 2C19 (Homo sapiens) (P33261 whole entry, looked up): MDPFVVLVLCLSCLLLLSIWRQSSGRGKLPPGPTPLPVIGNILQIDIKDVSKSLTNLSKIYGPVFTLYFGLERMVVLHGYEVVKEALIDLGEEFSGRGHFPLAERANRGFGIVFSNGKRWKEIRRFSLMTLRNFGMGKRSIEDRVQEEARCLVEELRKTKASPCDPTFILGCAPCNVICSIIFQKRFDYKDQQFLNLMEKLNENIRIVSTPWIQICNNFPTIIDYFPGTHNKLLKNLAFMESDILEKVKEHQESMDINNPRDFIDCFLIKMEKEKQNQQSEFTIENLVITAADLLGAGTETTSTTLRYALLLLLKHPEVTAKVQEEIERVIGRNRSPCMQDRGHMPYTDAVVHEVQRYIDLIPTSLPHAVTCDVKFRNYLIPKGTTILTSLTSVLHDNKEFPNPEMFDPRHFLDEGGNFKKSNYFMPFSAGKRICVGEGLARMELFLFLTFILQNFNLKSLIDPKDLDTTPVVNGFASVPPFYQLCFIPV
Procedure, shortened: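 Reactions contain 5nM enzyme, 10uM Luciferin-H EGE (KM) and 50mM KPO4; compound preincubates 10 min at 37C, NADPH regeneration starts turnover for 60 min. Luminescence after detection reagent gives activity.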

[18] = measured here: cell count channel max response
[19] = measured here: lipid channel max response

O=C(O)C1CCN(c2ncnc3ccc(-c4ccccc4C(F)(F)F)cc23)CC1
inactive: Potency [1] > 11.4 µM | activity change, negative = inhibition [2] -20.1% | Potency [3] | activity change, negative = inhibition [4] 6.97% | activity, negative = inhibition [5] -9.2% | Potency [6] > 46 µM | Potency [7] > 46 µM | outcome [8] | Potency [9] | outcome [10] | outcome [11] | activity change, negative = inhibition [12] 4.82% | Potency [13] | Potency [14]
20.7%: max response [12, 19]
14.4%: max response [12, 18]

COc1ccccc1-c1cncnc1NCCc1cnc[nH]1
inactive: Potency [1] > 11.4 µM | activity change, negative = inhibition [2] 1.24% | activity change, negative = inhibition [4] 3.21% | activity, negative = inhibition [5] -11.6% | Potency [6] > 46 µM | Potency [7] > 46 µM | outcome [8] | Potency [15] | Potency [9] | outcome [10] | outcome [11] | activity change, negative = inhibition [12] 11.3% | Potency [13] | Potency [14]
12.9%: max response [12, 18]
active: Potency [3] 1.26 µM | Potency [16] 0.398 µM
26.1%: max response [12, 19]

COc1ccccc1-c1cncnc1Nc1ccc(F)cc1
20.1%: max response [12, 19]
active: Potency [3] 7.94 µM | Potency [16] 0.158 µM | Potency [17] 5.01 µM
inactive: Potency [1] > 11.4 µM | activity change, negative = inhibition [2] -12.4% | activity change, negative = inhibition [4] 1.41% | activity, negative = inhibition [5] 4.34% | Potency [6] > 46 µM | Potency [7] > 46 µM | outcome [8] | Potency [15] | Potency [9] | outcome [10] | outcome [11] | activity change, negative = inhibition [12] 10.5% | Potency [13] | Potency [14]
9.46%: max response [12, 18]

Cc1noc(C)c1-c1nccc(NCc2cccnc2)n1
14.6%: max response [12, 18]
21.8%: max response [12, 19]
active: Potency [3] 0.158 µM | Potency [16] 3.98 µM
inactive: Potency [1] > 11.4 µM | activity change, negative = inhibition [2] 7.38% | activity change, negative = inhibition [4] -9.01% | activity, negative = inhibition [5] 10.1% | Potency [6] > 46 µM | Potency [7] > 46 µM | outcome [8] | Potency [15] | Potency [9] | outcome [10] | outcome [11] | activity change, negative = inhibition [12] 4.68% | Potency [13] | Potency [14]

CN(C)Cc1ccccc1-c1nc(N2CCOCC2)c2ccccc2n1
active: Potency [3] 20 µM
inactive: Potency [1] > 11.4 µM | activity change, negative = inhibition [2] 25.9% | activity change, negative = inhibition [4] -1.63% | activity, negative = inhibition [5] 27.7% | Potency [6] > 46 µM | Potency [7] > 46 µM | outcome [8] | Potency [9] | outcome [10] | outcome [11] | activity change, negative = inhibition [12] 5.13% | Potency [13] | Potency [14]
11.7%: max response [12, 18]
18.4%: max response [12, 19]
